Laboratory results as given in the supplement of paper PMC10681739.

Biological target: RUNX1 (UniProt Q01196)
Experiment: RUNX1 binding intensity (PBM fluorescence), RUNX1 alone (arbitrary fluorescence units); higher = stronger binding
Conditions: RUNX1 concentration 2 nM; ETS1 concentration 0 nM
Experimental: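 Cooperative gcPBM on 36-bp genomic probes with neighbouring ETS1 and RUNX1 sites. Recombinant human RUNX1 (2 nM) was incubated alone or with ETS1 (25 nM) and detected with anti-RUNX1 antibody plus Alexa488 secondary. Values are medians over 4 replicate spots; the RUNX1+ETS1 data were normalised to the RUNX1-only data. The probes sit in constant array flanks that are not printed.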
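Also: Full-length recombinant human RUNX1 bound to double-stranded 36-bp genomic probes on a high-density microarray, scored as Alexa488 fluorescence per spot via anti-RUNX1 antibody, median of four replicate spots.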

RUNX1, sequence (Q01196 whole entry): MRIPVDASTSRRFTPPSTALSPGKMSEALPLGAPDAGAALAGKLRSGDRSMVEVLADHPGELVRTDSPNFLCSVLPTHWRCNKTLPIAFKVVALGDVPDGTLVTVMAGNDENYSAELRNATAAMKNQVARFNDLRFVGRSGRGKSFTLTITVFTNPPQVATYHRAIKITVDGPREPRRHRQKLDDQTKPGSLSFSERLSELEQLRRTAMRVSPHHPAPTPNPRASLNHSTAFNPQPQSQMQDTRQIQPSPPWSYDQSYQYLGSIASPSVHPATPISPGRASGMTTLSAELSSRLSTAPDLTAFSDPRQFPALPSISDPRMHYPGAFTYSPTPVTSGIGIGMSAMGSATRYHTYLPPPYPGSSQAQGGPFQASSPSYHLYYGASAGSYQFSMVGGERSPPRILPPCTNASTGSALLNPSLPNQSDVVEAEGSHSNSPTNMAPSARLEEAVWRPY

Sequence | RUNX1 binding intensity
GGTGCCTGGGGAGGATGTGGGCTGACTGGGAGGGGT | 869
ACACCTCAGGAAGTGGCAGAGACCACAACAAGTCAG | 816
CAACCCGGAAGCACTAACGGAGAAACCGCAACTCGG | 3460
CCCGCCGGAAGGACGCGTCTGCGTCTCTGCGGCGAG | 688
GAAAAAAATGAGCTTCCTTTAACCACAACTGTATTA | 1350
GTGGGGCAGGATGTGCTTGCCTGGCTGCGGTTGGAC | 877
GCAGTCAGAAGGTGCGGATGCGGTAAGGTATGCGCT | 835
GAGGAACCCAAAGTAGGATGTGGTTTTGCAATTGGA | 1020
GAAGCTCCCCAAACAGGATGTGGTTAGGGAGAGGGG | 879
CAAGAGAAAGGAAGTGGAAGCTCTTGTGGTCTGGAA | 733
ACACCCCAGGAAGTGGCAGAGACCACAACAAGTCAG | 874
AGAGCAACAGGATGCAAATAACCACAAGCAAGAATA | 1160
CACCCATAGCACCCCGGAAACCACCTCCACCACCTG | 1390
AAGTTGATTTCCGGGTAGTCTGTGGTTTCCTAATCA | 1210
TCTCTATGGTTTCCGTTGGGTGTGTGGTTTTTTTGT | 1130
CAGGAGCAGTGTAGAGGAAGTGGTTTCCATCACGGA | 862
